Structures are written as SMILES. In all, about 140,000 compounds went through this assay and about 550 (0.39%) were called active. Rule as the data show it: active = inhibition above about 27%; inactive = the rest. What follows is part of a selection rich in actives, with near analogues and random picks from the rest.

The target in this test is Galanin receptor type 2 (Homo sapiens) (UniProt O43603). Briefly: blockers of human galanin receptor 2 – cell-based, primary screen (AID 828).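 Also: cells stimulated with galanin 1-16 at roughly its EC80; 0% = agonist challenge control and 100% = basal control without agonist.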 Conditions: GALR2-expressing cells, antagonist mode; at 4 µM; active compounds read high.
Galanin receptor type 2 (Homo sapiens), sequence (O43603 whole entry, looked up): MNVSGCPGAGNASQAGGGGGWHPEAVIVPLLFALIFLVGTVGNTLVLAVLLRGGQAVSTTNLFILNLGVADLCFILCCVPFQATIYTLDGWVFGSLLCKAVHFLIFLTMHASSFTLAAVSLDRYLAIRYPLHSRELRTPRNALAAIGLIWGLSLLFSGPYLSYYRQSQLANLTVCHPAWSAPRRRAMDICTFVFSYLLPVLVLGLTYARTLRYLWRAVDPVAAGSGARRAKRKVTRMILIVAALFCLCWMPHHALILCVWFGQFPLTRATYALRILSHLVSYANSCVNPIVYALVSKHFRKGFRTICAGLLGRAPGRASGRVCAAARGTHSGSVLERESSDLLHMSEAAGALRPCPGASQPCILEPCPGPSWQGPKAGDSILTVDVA
For `CC(C)(C)N(Cc1ccccc1)C(=O)COC(=O)CCc1c[nH]c2ccccc12`, the inhibition is 1.11% (inactive). The figure for `c1ccc(-c2cc3c(NCC4COc5ccccc5O4)ncnc3s2)cc1` (stereo not drawn) is -0.87% (inactive); for `CC(C)(C)NCCCOc1ccc(Cl)cc1C(C)(C)C` it is -7.15% (inactive). With `Cc1nn(Cc2ccc(Cl)cc2)c(Cl)c1/C=N/NC(=O)c1cccnc1`, the inhibition was 10.9% (inactive). `CCCn1nc(C(=O)Nc2ccc3nc(C)sc3c2)c2ccccc2c1=O`: the inhibition is -3.02% (inactive).

`COc1ccc(NC(=O)/C(Cl)=C(/Cl)S(=O)Cc2ccc(C)cc2)cn1` (stereo not drawn): the inhibition was 105% (active).

In the case of `O=C(Nc1ccc(Cl)cc1)c1ccsn1`, the inhibition is 12.1% (inactive).

Consider `Cc1ccc(/C(N)=N/OC(=O)COc2ccc(Cl)c(C)c2)cc1`, for which the inhibition is 7.55% (inactive).

As to `Cc1ccc(-c2nc(-c3cccnc3)sc2CC(=O)Nc2ccc(C)c(Cl)c2)cc1`, the inhibition was 8.6% (inactive). Regarding `Cc1ccc(/C=N\n2c(-c3ccccc3)n[nH]c2=S)s1`, the inhibition is 5.78% (inactive). The figure for `CC(C)(C)OC(=O)N/N=C/c1ccc(C(=O)O)cc1` is 1.78% (inactive); for `COc1ccc(Cl)cc1NC(=O)[C@@H]1CCCN1C(=O)c1cccs1` it is -3.13% (inactive).

For the compound `CC(C)COP(=O)(c1ccc(N(C)C)cc1)C(Nc1ccccc1)c1cccnc1` (stereo not drawn), the inhibition is 3.84% (inactive). `CCOC(=O)Cc1csc(NC(=O)CSc2ccc(Br)cc2)n1`: the inhibition was 6.81% (inactive).

As for `C/C(=N\Nc1ccc([N+](=O)[O-])cc1)c1ccc(-n2nncc2C(C)(C)C)cc1`, the inhibition was -1.64% (inactive). As for `CSc1ccccc1-c1nnc(-c2ccc(Cl)cc2)o1`, the inhibition is 14.1% (inactive). The figure for `c1ccc(-c2nnc(SCc3nc4ccccc4[nH]3)o2)cc1` is 27.2% (active); for `Nc1nc(SCC(=O)NCCN2CCOCC2)nc2sc3c(c12)CCC3` it is 15.2% (inactive); for `Cc1ccc(S(=O)(=O)c2ccc(Oc3ccccc3)cc2)cc1` it is -10.2% (inactive).

For the compound `CCCc1nc2c([nH]1)C(c1cccnc1)C(C#N)=C(N)O2` (stereo not drawn), the inhibition is 1.63% (inactive).

Turning to `Cc1cc(C)c(C#N)c(SCC(=O)NN2CC(=O)N(c3ccccc3F)CC2=O)n1`, the inhibition is 12.2% (inactive). The figure for `COC(=O)N/N=C/c1ccc(-c2ccc(Cl)c(Cl)c2)o1` is -7.04% (inactive). On to `CCN1CCCC1CNc1ncnc2c1[nH]c1ccc(F)cc12` (stereo not drawn), for which the inhibition was 13.1% (inactive). The figure for `CCCN(CCC)c1c([N+](=O)[O-])c(=O)oc2ccccc12` is 7.9% (inactive); for `COc1ccc(C2CC(c3cccs3)=NN2C(=O)COC(=O)c2cc3ccccc3cc2O)cc1OC` (stereo not drawn) it is 12.7% (inactive); for `CCCCN(CC)C(=O)c1ccc2c(c1)OCO2` it is -4.88% (inactive). For `C=C1c2cc(CC)ccc2NC(=O)N1c1ccc(C)cc1`, the inhibition is 5.36% (inactive). The figure for `O=C(NNC(=S)Nc1ccc(Br)cc1Cl)c1ccco1` is 1.63% (inactive); for `C=CCNC(=O)/C(=C\c1cccc([N+](=O)[O-])c1)NC(=O)c1ccccc1` it is 3.63% (inactive); for `COc1ccc(NS(=O)(=O)c2ccc(NC(=S)NC(=O)/C=C/c3ccc(C)cc3)cc2)nn1` it is 7.84% (inactive).

Regarding `CN(c1ccccc1)S(=O)(=O)c1cccc(NC(=O)Cc2c(F)cccc2Cl)c1`, the inhibition was 6.13% (inactive). The figure for `Fc1ccc2[nH]c3c(N4CCN(Cc5ccc6c(c5)OCO6)CC4)ncnc3c2c1` is 44.8% (active); for `Cc1nn(-c2ccccc2)c(-n2cccc2)c1C(=O)O` it is 8.6% (inactive). The figure for `CSc1ccc(/C=N/NC(=O)c2cccc(Cl)c2)cc1` is 9.93% (inactive); for `COc1ccc(NC(=O)c2nc(-n3nc(C)cc3C)ccc2Cl)cc1Cl` it is -4.22% (inactive). For the compound `O=C(NCCc1ccccc1)C1CCN(S(=O)(=O)c2ccc(Br)s2)CC1`, the inhibition was -2.64% (inactive). The figure for `CC(C)/C=N/NC(=O)c1cc(Br)ccc1O` is 10.3% (inactive); for `COc1ccc(NS(=O)(=O)c2cc(NC(=O)/C=C/c3cc(OC)c(OC)c(OC)c3)ccc2N2CCCCC2)cc1` it is 5.85% (inactive); for `CCCNC(=O)c1ccc(Cl)c(Cl)c1` it is 10.1% (inactive). As to `O=C(NCCOCc1ccc(Cl)cc1)c1ncn[nH]1`, the inhibition is 6.29% (inactive). `CN(C)S(=O)(=O)c1cccc(NC(=O)COC(=O)C2(c3ccccc3F)CCCC2)c1`: the inhibition is 31.7% (active). The figure for `Cc1cc(Br)ccc1SCC(=O)OCC(=O)NCc1ccc2c(c1)OCO2` is 1.98% (inactive); for `O=C(CNC(=O)c1ccc(-c2ccccc2)cc1)OCc1ccc(Cl)cc1` it is 9.65% (inactive); for `O=C(COc1cccc(F)c1)Oc1ccc(C(=O)c2ccccc2)cc1` it is 5.19% (inactive). In the case of `COc1ccc(/C=C/C(=O)Nc2ccc(C34CC5CC(CC(O)(C5)C3)C4)cc2)cc1OC`, the inhibition was 27.3% (active). The figure for `COc1ccc(N(C(=O)c2ccc(C)cc2)S(=O)(=O)c2cccs2)cc1` is 5.74% (inactive); for `CCOC(=O)C1(S(=O)(=O)c2ccccc2)CCN(Cc2ccccc2)CC1` it is -2.88% (inactive). As to `CCCN(CCC)C(=S)Nc1cc(C(=O)OC)ccc1C(=O)OC`, the inhibition is 0.52% (inactive). The figure for `COc1ccc(Nc2nc(NCc3ccco3)nc(N/N=C/c3ccccc3Cl)n2)cc1` is -5.3% (inactive); for `O=C(NCCc1ccccc1)C1CCC(Cn2c(=O)c3ccccc3n(Cc3cccnc3)c2=O)CC1` (stereo not drawn) it is -3.73% (inactive). The figure for `COc1ccc(C(C(=O)NC2CCCCC2)N(C(=O)CCl)c2ccccc2Cl)cc1` (stereo not drawn) is 3.18% (inactive); for `Fc1ccc(N2N=C(c3cccs3)CC2c2ccco2)c(F)c1` (stereo not drawn) it is -13.2% (inactive); for `Cc1ccc(NN=C2C(=O)OC(C)(C)OC2=O)c(C)c1` it is 4.74% (inactive). On to `COC(C(=O)Nc1ccc(S(=O)(=O)Nc2ccc(C)c(C)c2)cc1)c1ccccc1` (stereo not drawn), for which the inhibition is 0.51% (inactive). The figure for `Cc1ccc(F)cc1NC(=O)Cc1nn(C)c(=O)c2ccccc12` is 39.3% (active); for `O=C(Cc1cccs1)Nc1cccc(-c2nc3ccccc3[nH]2)c1` it is 12.3% (inactive).

As to `O=C(Nc1ccc2c(c1)OCO2)c1ccc(N2C(=O)c3ccccc3C2=O)cc1`, the inhibition was -3% (inactive). The figure for `COc1ccccc1-c1nnc(NC(=O)c2cccc(N3C(=O)CCC3=O)c2)o1` is -8.68% (inactive).

For orientation: inhibition means the relative decrease from the control value, in per cent.

These data come from PubChem BioAssay AID828 (The Scripps Research Institute Molecular Screening Center, 2007).
